# In PubChem BioAssay AID743445 (Broad Institute, 2014):
# Among all 310,000 compounds or so, about 1,700 (0.55%) were called active. What follows is part of a selection rich in actives, with near analogues and random picks from the rest. Values without a mark were called inactive. Rule as the data show it: active = inhibition above about 50%; inactive = the rest.
# Target: Histone-lysine N-methyltransferase NSD2 (Homo sapiens) (UniProt O96028)
# Experiment: blockers of NSD2 lysine methylation activity – biochemical, AlphaScreen, single concentration, set 2, primary screen (AID 743445)
# Conditions: NSD2 peptide methylation, 120 min, at 12.5 µM, hits give high values
# Chain of Histone-lysine N-methyltransferase NSD2 (Homo sapiens) (O96028 whole entry, looked up): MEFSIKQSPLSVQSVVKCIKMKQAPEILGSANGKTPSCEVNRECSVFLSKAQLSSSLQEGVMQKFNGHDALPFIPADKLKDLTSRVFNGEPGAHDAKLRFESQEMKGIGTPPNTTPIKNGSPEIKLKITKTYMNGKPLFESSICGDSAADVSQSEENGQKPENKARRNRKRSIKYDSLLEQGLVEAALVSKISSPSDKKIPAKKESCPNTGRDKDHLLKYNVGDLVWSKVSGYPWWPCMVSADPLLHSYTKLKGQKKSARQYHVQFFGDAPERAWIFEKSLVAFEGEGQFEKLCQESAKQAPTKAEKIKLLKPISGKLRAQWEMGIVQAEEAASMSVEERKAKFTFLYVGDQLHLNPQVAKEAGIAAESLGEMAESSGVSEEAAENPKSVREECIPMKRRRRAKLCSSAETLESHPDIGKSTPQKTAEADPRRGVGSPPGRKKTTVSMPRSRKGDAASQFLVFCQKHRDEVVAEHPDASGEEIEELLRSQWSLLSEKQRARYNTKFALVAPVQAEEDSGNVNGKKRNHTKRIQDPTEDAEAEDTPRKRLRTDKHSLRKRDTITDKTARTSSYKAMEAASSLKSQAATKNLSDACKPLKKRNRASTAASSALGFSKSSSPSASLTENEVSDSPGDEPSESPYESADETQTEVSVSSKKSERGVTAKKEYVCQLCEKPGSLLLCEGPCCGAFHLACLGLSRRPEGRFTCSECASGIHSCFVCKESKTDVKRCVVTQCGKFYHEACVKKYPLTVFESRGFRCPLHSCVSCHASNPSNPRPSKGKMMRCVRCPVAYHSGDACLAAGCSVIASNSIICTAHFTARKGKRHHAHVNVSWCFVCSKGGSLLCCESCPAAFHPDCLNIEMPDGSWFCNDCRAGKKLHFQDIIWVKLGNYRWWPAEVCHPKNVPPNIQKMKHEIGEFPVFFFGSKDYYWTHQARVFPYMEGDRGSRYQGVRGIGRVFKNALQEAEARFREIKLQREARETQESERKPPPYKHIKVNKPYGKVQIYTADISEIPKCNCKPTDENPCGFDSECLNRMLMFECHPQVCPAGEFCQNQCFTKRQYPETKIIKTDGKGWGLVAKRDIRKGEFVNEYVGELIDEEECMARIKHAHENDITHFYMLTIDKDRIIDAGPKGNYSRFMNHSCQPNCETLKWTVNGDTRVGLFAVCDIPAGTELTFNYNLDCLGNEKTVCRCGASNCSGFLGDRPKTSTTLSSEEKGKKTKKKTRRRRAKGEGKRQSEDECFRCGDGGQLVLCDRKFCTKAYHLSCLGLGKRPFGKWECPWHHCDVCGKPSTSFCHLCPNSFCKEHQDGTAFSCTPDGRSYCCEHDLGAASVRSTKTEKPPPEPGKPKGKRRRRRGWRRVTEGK
row,SMILES,inhibition
1,O=C(NCc1cccnc1)c1cc(C2CCCN(C(=O)CCCc3ccccc3)C2)on1 (stereo not drawn),-1.28%
2,CC(=O)Oc1ccc2c(c1)C(=O)c1ccccc1C2=O,4.31%
3,CCC(=O)N1CCc2cc(S(=O)(=O)NC(C(=O)N3CCc4ccccc4C3)C(C)C)ccc21 (stereo not drawn),59.8% (active)
4,O=C(CSc1nnc(COc2ccccc2)n1-c1ccc(Cl)cc1)Nc1ccc2c(c1)OCO2,-1.07%
5,Clc1ccc(-n2c(SC/C=C/c3ccccc3)nnc2-c2ccco2)cc1,1.46%
6,CCOC(=O)c1nnn(-c2nc(OC)nc(N(C)C)n2)c1-c1ccccc1,-2.39%
7,Cc1nc([N+](=O)[O-])cn1CC(=O)Nc1ccc2c(c1)OCO2,-1.66%
8,C/C(=N/NC(=O)CCc1ccccc1)c1ccco1,51.2% (active)
9,CCOc1ccc(Cl)cc1-c1cc(C(=O)NCc2cccs2)[nH]n1,0.509%
10,Cc1cccc(N=Nc2c(C)[nH]n(-c3ccccc3)c2=O)c1,9.54%
11,O=C(CSc1nnc(-c2ccccc2O)o1)NC1CCCCC1,55.7% (active)
12,CCOc1cc2ccccc2cc1C(=O)Nc1ccccn1,-0.208%
13,Cn1ncc2c(NNC(=O)Cc3cccc4ccccc34)ncnc21,-5.08%
14,CCN1CCN(C(=O)C2CCCN(S(=O)(=O)c3ccc(OC)c(OC)c3)C2)CC1 (stereo not drawn),-0.758%
15,CCc1ccccc1NC(=O)CSc1nnc(-c2cccs2)o1,3.02%
16,COc1ccccc1CNC(=O)c1cc(-c2cc(F)ccc2OC)n[nH]1,4.87%
17,O=C(NC1=CC(=O)c2ccccc2C1=O)c1ccccc1,40.2%
18,COc1ccccc1N(C)S(=O)(=O)c1ccc(C(=O)NC2CCCCCC2)cc1,50.3% (active)
19,O=C(CNC(=O)C1COc2ccccc2O1)N/N=C/c1cc(Br)c(O)c(Br)c1 (stereo not drawn),26.9%
20,COc1cc(C(=O)OCc2ccc([N+](=O)[O-])cc2)cc(OC)c1OC,-0.924%

row,SMILES,inhibition
1,COC(=O)c1nc(NC(=O)c2ccc(F)cc2)n[nH]1,-3.85%
2,O=C(Cc1cccs1)Nc1nnc(C2CC2)s1,3.72%
3,Cc1ccc(NC(=O)Cc2cccc(F)c2)c(S(=O)(=O)N2CCOCC2)c1,-1.61%
4,O=c1[nH]c(CN2CCOCC2)nc2scc(-c3ccccc3)c12,-2.17%
5,COc1cccc(CNC(=O)C2CCCN(c3nc4ccccc4o3)C2)c1OC (stereo not drawn),0.947%
6,CC(=O)c1cc(-c2ccccc2)n(CC(=O)NC2CCCCC2)c1C,71.5% (active)
7,CN(CCc1ccccc1)C(=O)Cn1nc(-c2ccccc2)ccc1=O,4.36%
8,O=C(CSc1nc2ccccc2nc1N1CCCCC1)N1CCN(S(=O)(=O)c2cccc([N+](=O)[O-])c2)CC1,-12%
9,CCCC(=O)N1CCC1(C)C(=O)NCc1ccc(C(C)C)cc1 (stereo not drawn),0.789%
10,CCC1=[N+]([O-])C(C)(/C(C)=N\O)N(O)C1(C)C (stereo not drawn),96.5% (active)
11,COc1ccc(OC)c(-c2csc(NC(=O)COC(=O)C3CC3)n2)c1,-2.87%
12,CCOC(=O)c1csc(NC(=O)C2CCCN(S(=O)(=O)c3ccc(Cl)s3)C2)n1 (stereo not drawn),2.06%
13,O=C(Nc1ccc(C(=O)O)c(O)c1)c1ccccc1,-0.136%
14,CCOC(=O)[C@]12CCCC=C1N(CCC1=CCCCC1)C(=O)[C@H](CC(=O)NCCCCc1ccccc1)C2,1.69%
15,Cc1ccc(S(=O)(=O)N/N=C(\c2ccccc2)C2CC2)cc1,-5.26%
16,CC(=O)CC(CC(=O)NC1CCCCC1)c1ccccc1 (stereo not drawn),-4.05%
17,CCOC(=O)CCCNC(=O)COC(=O)/C=C/c1ccc2c(c1)OCO2,-2.71%
18,CCOC(=O)c1c(C)[nH]c(C(=O)NCCN2CCOCC2)c1C,74.8% (active)
19,CC(=O)c1cc(-c2ccccc2)n(CCC(=O)NC2CCCCCC2)c1C,1.47%
20,CCOc1ccc(CCN2C(=O)c3cccnc3C2=O)cc1OCC,-2.42%

row,SMILES,inhibition
1,Cc1cc(=O)[nH]c(N/N=C/c2ccc3c(c2)OCCO3)n1,-3.07%
2,CCc1ccc(NC(=O)Cn2nnc(C(=O)NCc3ccc(OC)cc3)c2N)cc1,-10.9%
3,CC(=O)N(C1=C(Cl)C(=O)c2ccccc2C1=O)c1ccc(C(=O)O)cc1,142% (active)
4,O=C(Nc1cc(F)cc(F)c1)OC1CCC12CCC(c1ccccc1)CC2 (stereo not drawn),-4.2%
5,CCN(CC)CCn1c2ccc(Cl)cc2c2nc(C)sc21,14.7%
6,O=C(Cc1ccccc1)NC(=S)Nc1ccc(N2CCCCC2)cc1,0.281%
7,CC(=O)c1ccc(Nc2nc(C(N)c3ccccc3)cs2)cc1 (stereo not drawn),-2.82%
8,NC1=CC(=O)C(=O)c2cccnc21,122% (active)
9,O=C(NCc1cccs1)C1CCCN(S(=O)(=O)c2ccc([N+](=O)[O-])cc2)C1 (stereo not drawn),-2.05%
10,O=C(CSc1nnc(-c2ccccc2)n1Cc1ccco1)Nc1ccccc1-c1ccccc1,6.7%
11,O=C(CN1CCCc2ccccc21)NCc1ccc(F)cc1,0.199%
12,CCCCCCCCC(=O)NCCOc1ccccc1,1.73%
13,COc1ccc(/C=N/Nc2cc(N3CCOCC3)nc(C)n2)c(OC)c1,7.29%
14,O=C(NNC(=O)c1ccc(Cl)nc1)c1ccc(Br)cc1,98.9% (active)
15,COc1ccc(CCc2nc(-c3cccs3)no2)cc1,-6.21%
16,O=C(O)c1ccccc1N=N/C(=N/Nc1cc(S(=O)(=O)O)ccc1O)c1ccccc1,70.7% (active)
17,CCc1nc2ccc(C(=O)NCc3ccc(OC)cc3)cn2c1N(CC)Cc1cccc(Br)c1,-0.31%
18,Cc1ccc(S(=O)(=O)N(C)C)cc1NC(=O)COC(=O)/C=C/c1cccs1,0.889%
